# Reference: PubChem BioAssay (Tox21)
# Records with an inconclusive call do not appear. Values without a mark were called inactive. Calls of active or inactive are those of the source. The call rests on the fitted dose curve; in most records, active means well fitted inhibition curve with a large enough effect in the signal ratio in the repeat runs (not every such curve was filed as active); inconclusive means weak or mixed curves; inactive means flat fitted curve, though single readings scatter; the % refers to the signal ratio.
# Biological target: Progesterone receptor (Homo sapiens) (UniProt P06401)
# Sequence (P06401 whole entry, looked up): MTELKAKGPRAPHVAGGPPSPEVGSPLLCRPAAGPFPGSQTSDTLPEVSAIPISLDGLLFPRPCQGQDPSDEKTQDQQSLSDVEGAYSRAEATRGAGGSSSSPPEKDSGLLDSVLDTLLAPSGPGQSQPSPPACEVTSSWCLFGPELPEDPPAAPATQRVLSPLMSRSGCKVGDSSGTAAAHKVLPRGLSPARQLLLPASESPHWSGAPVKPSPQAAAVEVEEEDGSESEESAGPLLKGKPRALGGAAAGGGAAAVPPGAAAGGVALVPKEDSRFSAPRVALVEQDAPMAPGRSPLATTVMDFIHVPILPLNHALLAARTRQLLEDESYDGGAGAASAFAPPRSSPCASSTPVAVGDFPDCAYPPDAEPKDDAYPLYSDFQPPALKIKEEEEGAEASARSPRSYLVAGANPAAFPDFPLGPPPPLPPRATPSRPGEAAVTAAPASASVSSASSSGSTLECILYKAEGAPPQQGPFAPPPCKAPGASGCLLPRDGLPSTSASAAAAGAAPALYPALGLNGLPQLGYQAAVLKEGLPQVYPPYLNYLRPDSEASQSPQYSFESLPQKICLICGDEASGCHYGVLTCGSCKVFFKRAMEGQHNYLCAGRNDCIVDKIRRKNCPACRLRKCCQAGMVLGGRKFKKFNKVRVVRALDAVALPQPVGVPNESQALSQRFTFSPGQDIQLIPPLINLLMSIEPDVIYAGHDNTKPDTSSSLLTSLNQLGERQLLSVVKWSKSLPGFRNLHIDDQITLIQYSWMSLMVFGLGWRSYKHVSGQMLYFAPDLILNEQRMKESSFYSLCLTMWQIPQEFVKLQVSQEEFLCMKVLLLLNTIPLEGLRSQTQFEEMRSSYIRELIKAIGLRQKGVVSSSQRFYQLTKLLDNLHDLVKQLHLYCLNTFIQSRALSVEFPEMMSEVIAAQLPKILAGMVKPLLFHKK
# Experiment: qHTS assay to identify small molecule antagonists of the progesterone receptor (PR) signaling pathway (AID 1346795)
# Settings: PR-UAS-bla HEK293T, beta-lactamase FRET ratio, 16 h; series mostly up to 92.4 µM; activity change, negative = inhibition: at the top concentration
# Excerpt: National Center for Advancing Translational Sciences [NCATS]
# NIH Chemical Genomics Center [NCGC]
# U.S. Environmental Protection Agency [EPA]
# National Institutes of Environmental Health Sciences [NIEHS]
# National Toxicology Program [NTP]
# U.S. Food and Drug Administration [FDA]
# Progesterone receptor (PR), a nuclear hormone receptor, plays an important role in development, metabolic homeostasis and reproduction. […] Endocrine disrupting chemicals (EDCs) and their interactions with steroid hormone receptors like PR causes disruption of normal endocrine function. To identify the compounds that inhibit PR signaling, a PR-UAS-bla GripTite cell line i.e. PR-UAS-bla HEK293T (Invitrogen, Carlsbad, CA, USA) containing a beta-lactamase reporter gene under the control of an Upstream Activator Sequence (UAS) was used to screen Tox21 10K compound library.
# Tox21 Assay Protocol Summary:
# PR-UAS-bla HEK293T cells were dispensed at 3,000 cells/4 uL of assay medium containing 2% charcoal stripped FBS per well into black wall/clear-bottom 1536-well plates using a Multidrop Combi (ThermoFisher Scientific, Waltham, MA) dispenser. After the assay plates were incubated at a 37C and 5% CO2 for 6 hr, 23 nL of compounds dissolved in DMSO, positive controls or DMSO only was transferred to the assay plate by a Pintool station (Kalypsys, San Diego, CA), followed by addition of 1 uL (1nM as final concentration) of Promegestone (R5020) in assay medium using a BioRAPTR FRD (Flying Reagent Dispenser, Aurora Discovery, San Diego, CA). The plates were incubated at 37C and 5% CO2 for 16 hr. Then 1 uL of LiveBLAzer B/G FRET substrate was added using a FRD. After the plates were incubated at room temperature for 2 hours, fluorescence intensity was measured by an Envision plate reader (PerkinElmer, Shelton, CT).
# On the % scale 0 is the no-effect control and ±100 the full control effect; potency means the concentration at half of the fitted maximal effect.
SMILES,"activity change, negative = inhibition",Potency
CC(C)NCC(O)c1ccc([N+](=O)[O-])cc1 (stereo not given),10.8% [at 42.5 µM],
CCN1CCCC1CNC(=O)C(O)(c1ccccc1)c1ccccc1 (stereo not given),-8.56% [at 42.5 µM],
NNCc1ccccc1,-5.05%,
ClC(Cl)(Cl)Cl,0.399%,
O=C(Cl)OCc1ccccc1,3.61%,
CCNc1nc(NCC)nc(SC)n1,-9.84%,
N=C(N)[Se],0.331%,
NCCOS(=O)(=O)O,5.71%,
CCC(CC)(CNC(=O)CCCO)c1cccc(OC)c1,3.42% [at 42.5 µM],
CC1=C2[C@H]3OC(=O)[C@@H](C)[C@@H]3CC[C@@]2(C)C=CC1=O,-8.99% [at 42.5 µM],
CCCOc1nn(C(=O)NS(=O)(=O)c2ccccc2C(=O)OC)c(=O)n1C,12.4%,
CCc1ccc(C2CCNCC2)cc1,-8.57% [at 42.5 µM],
COc1cccc([C@@]2(O)CCCC[C@@H]2CN(C)C)c1,6.4% [at 42.5 µM],
Cc1ccc2cc(C)ccc2c1,4.16%,
COc1cc(CC(C)N)cc(OC)c1OC (stereo not given),2.64%,
CCCN1CCC[C@@H]2Cc3[nH]ncc3C[C@H]21,4.56% [at 42.5 µM],
CC(O)CCl (stereo not given),9.29%,
O=C(CCl)NCO,4.07%,
CC(C)[N+](C)(CCC(C(N)=O)(c1ccccc1)c1ccccc1)C(C)C,-0.189% [at 42.5 µM],
S=C=S,9.65%,

SMILES,"activity change, negative = inhibition",Potency
Cc1cc(OC(=O)N(C)C)nn1C(=O)N(C)C,6.34%,
O=S1(=O)OCCO1,10.7%,
CCN(CC)C1CCCCC1,7.61%,
O=C(O)C(Br)(Br)Br,5.58%,
CC(=O)OCC1=C(C(=O)O)N2C(=O)[C@@H](N)[C@H]2SC1,0.73% [at 18.9 µM],
CON(C)C(=O)Nc1ccc(Br)cc1,-14%,
CC#Cc1cc(C)nc(Nc2ccccc2)n1,,24.3 µM (active)
COC(=O)c1ccccc1CS(=O)(=O)NC(=O)Nc1nc(OC)cc(OC)n1,6.37%,
CCN[C@@H](C)Cc1ccccc1,0.195%,
CC(C)(N)Cc1ccc(Cl)cc1,-6.35% [at 42.5 µM],
CCOC(=O)C(Cl)Cc1cc(-n2nc(C)n(C(F)F)c2=O)c(F)cc1Cl (stereo not given),4.76%,
ClCCCCl,3.18%,
CCCCCCCCBr,7.86%,
C=C1CC[C@@]2(O)[C@H]3Cc4ccc(O)c5c4[C@@]2(CCN3CC2CC2)[C@H]1O5,-3.58% [at 42.5 µM],
CC(C)N(Cc1ccccc1)C(=O)C(C)(C)C,-12.3%,
O=c1[nH]c2ccccc2o1,-7.91%,
CCC(C)(C#N)N=NC(C)(C#N)CC (stereo not given),10.3%,
Cn1c(N)nc2c3cccnc3ccc21,-0.672%,
COc1cccc(C=O)c1,8.42%,
C=CCCC#N,0.535%,
